This passage reports outcome results from PubChem BioAssay AID651864 (Broad Institute, 2012).

Structures are written as SMILES. Results with a measured potency or affinity are listed apart. Calls of active or inactive are those of the source. No rule for the calls is given here.

The assay in a line: HeLa cell cytotoxicity, dose response, cytotoxicity control, 24 h, plate reader, powder samples, set 3 (AID 651864).

Consider `Cc1ccc(Cn2nnnc2NCc2ccc(N3CCCC3)cc2)cc1`, for which the compound was classed as inactive.

For `CS(=O)(=O)c1ccc(CC(=O)NC2CCCC2)cc1`, the compound was classed as inactive.

Turning to `CCCCn1nnnc1NCc1ccc(N2CCCC2)cc1`, the compound was classed as inactive.

With `CCCn1nnnc1NCc1ccc(C(C)C)cc1`, the call was inactive.

In the case of `CC1(NC(=O)Cc2ccc(-c3ccccc3)cc2)COC1`, the compound was called inactive.

On to `O=C(Cc1ccc(-c2ccccc2)cc1)NC1CCCC1`, for which the compound was classed as inactive.

As to `CCn1nnnc1NCc1cccc(OC)c1`, the outcome was inactive.

`O=C(NCc1ccc(-c2ccccc2)cc1)C1CCCC1`: the call was inactive.

Turning to `CCCn1nnnc1NCc1ccccc1Cl`, the outcome was inactive.
